Reference: PubChem BioAssay (NCI)
This is part of a sample that, as a whole, favours compounds with a hit. Of some 83,000 tested, about 20% had one in any assay.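 Negative percent growth values reflect cell death: -40 means 40% of the cells present at the start died, and -100 means all died.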 Unmarked numbers belong to inactive results. The source made the active and inactive calls. The calls were made as follows: active = growth percent below 10; inactive = the rest.

What was measured:
Test in all cases: NCI-60 one-dose screen, 48 h (100 = growth as untreated, 0 = no growth, -100 = all killed)
Settings in all cases: 10 µM unless noted
T-47D breast = system: T-47D breast
BT-549 breast = system: BT-549 breast
MDA-MB-435 melanoma = system: MDA-MB-435 melanoma
SW-620 colon = system: SW-620 colon
MCF7 breast = system: MCF7 breast
HCT-116 colon = system: HCT-116 colon
KM12 colon = system: KM12 colon
HCC-2998 colon = system: HCC-2998 colon

SMILES	growth (T-47D breast)	growth (BT-549 breast)	growth (MDA-MB-435 melanoma)	growth (SW-620 colon)	growth (MCF7 breast)	growth (HCT-116 colon)	growth (KM12 colon)	growth (HCC-2998 colon) [%]
O=CNc1cc(Cl)cc(Cl)c1	100%	99.4%	107%	103%	98.3%	100%	101%	
CC(O)(CO)c1ccccc1 (centres undefined)	102%	93.6%	99.1%	103%	98.7%	98.3%	103%	
Cc1ccc(C(=O)Nc2ccccc2C(=O)N/N=C(\c2ccccc2)c2ccccn2)cc1	13.4%	13.5%	28%	37.3%	11.9%	17.9%	26%	
Nc1c(Cl)cc([N+](=O)[O-])cc1Br	97.8%	97.5%	91.4%		99.9%	105%	103%	93.7
CC(C)(C#N)N1CCN(c2ccccc2Cl)CC1	102%	98.1%	97.3%		106%	98.4%	106%	91.4
CCNNC(=O)[C@@H]1[C@H](c2cc(OC)c(OC)c(OC)c2)c2cc3c(cc2[C@H](O)[C@H]1CO)OCO3	80.6%	-27.2% (active)	-26.9% (active)	20.5%	10.2%	0.945% (active)	-5.82% (active)	
CC(=O)c1c(-c2ccc(OC(F)(F)F)cc2)nc2ccccn12	80.6%	91.3%	102%	105%	89.8%	80.8%	97%	
O=C(Nc1cccc(Cl)c1)c1cc(Cl)ccc1O	-11.9% (active)	-6.47% (active)	5.73% (active)	6.44% (active)	4.21% (active)	6.01% (active)	5.13% (active)	
CCN1C(=O)/C(=c2\sc3n(c2=O)NC2C(N=3)N(CC)C(=O)N2CC)c2ccccc21 (centres undefined)	36.3%	58.8%	-38.6% (active)	39.5%	37.2%	12.9%	20.1%	
O=C(Nc1ccc(Cl)cc1)Nc1ccc(Cl)c(Cl)c1	-12.2% (active)	43.3%	7.4% (active)	14.4%	-4.33% (active)	5.23% (active)	6.34% (active)	
CCOC(=O)c1cnc2c(cnn2CC)c1NN=C(C)C	87.7%	91%	108%	104%	88.7%	86.5%	96.5%	
C#CCn1cc(C=C2C(=O)NC(=S)NC2=O)c2cc(Cl)ccc21	76.6%	24.6%	15%	-27.5% (active)	10.6%	2.51% (active)	14.4%	
COc1cc2c(cc1[N+](=O)[O-])-c1ccc([N+](=O)[O-])cc1/C2=N/NC(N)=S	57.4%	61.6%		40.6%	22.5%	33.8%	70.5%	72.8
Clc1cc(Cl)cc(N2N=C(c3cccc(Nc4ccncc4)c3)CC2c2ccc3c(c2)OCO3)c1 (centres undefined)	63.4%	93.8%	-85.4% (active)	-84.1% (active)	-19.3% (active)	65.3%	-51.6% (active)	
CN(C)C(C(N)=O)c1ccc(Cl)cc1 (centres undefined)	102%	100%	101%	104%	106%	94.9%	102%	
COc1cc2c(cc1[N+](=O)[O-])-c1ccc([N+](=O)[O-])cc1/C2=N\O	91.1%	73.1%		75.2%	58%	71.8%	95.1%	106
COc1cc(/C=C2\C(=O)N(Cc3ccc(Cl)cc3)c3ccccc32)cc(OC)c1OC	32.1%	9.56% (active)	28.2%	-29.7% (active)	8.81% (active)	-23.4% (active)	15.5%	
Cc1ccc(O)c(C(=O)O)c1	106%	111%	111%	104%	104%	108%	108%	
C#Cc1cccc(NC(=O)Nc2cccc(N=C=S)c2)c1	100% [8.25 µM]	102% [8.25 µM]	97.3% [8.25 µM]	104% [8.25 µM]	86.1% [8.25 µM]	95.5% [8.25 µM]	106% [8.25 µM]	
c1ccc(-c2nn(-c3ccccc3)[n+](-c3ccccc3-c3ccccc3)n2)cc1	19.2%	-0.13% (active)	6.4% (active)		8.29% (active)	7.4% (active)	9.9% (active)	18.9
CC[C@H](C)[C@@H]1NC(=O)[C@H](Cc2ccc(O)cc2)N(C)C(=O)[C@H](Cc2ccccc2)NC(=O)CN(C)C(=O)[C@@H]2CCCN2C(=O)[C@@H](Cc2ccccc2)N(C)C(=O)[C@H](CC(C)C)NC1=O	0.772% (active)	69.7%	-46.3% (active)	3.59% (active)	-25% (active)	1.24% (active)	1.4% (active)	
S=c1[nH]cccc1-c1nnc2n1Nc1nc3ccccc3cc1CS2	95.4%	100%	106%	99.4%	103%	94.9%	109%	
CN1CCCC1=Nc1ccccc1	106%	130%		112%	97.2%	114%	114%	110
COc1nccnn1	107%	94%	93%	101%	103%	99.2%	95.7%	
NC(=O)CN1CCN(c2ccccc2Cl)CC1	96.9%	99.2%	103%		102%	100%	109%	101
CN(Cc1ccccc1)c1nc(Cl)c(C2CC(c3ccc(Cl)cc3)=Cc3[nH][nH]c(=O)c32)s1 (centres undefined)	89.7%	67.7%	85%	99.8%	47.6%	94.2%	103%	
CC(C)CN(C(=O)c1ccc(Cl)cc1)c1c(N)n(CC(C)C)c(=O)[nH]c1=O	105%		112%	100%	95%	96.2%	102%	106
